Reference: PubChem BioAssay AID652054 (National Center for Advancing Translational Sciences (NCATS), 2013)
Among all 360,000 compounds or so, about 9,100 (2.5%) were called active. Not shown: some 4% with an inconclusive outcome. This excerpt belongs to a sample that is enriched for actives. Unmarked numbers belong to inactive results. No stated cut-off is given here; in the data, active means max response below about -50%; inconclusive means no clear call, values can overlap the other calls; inactive means above that.

biological target: D(3) dopamine receptor (Homo sapiens) (UniProt P35462); test: qHTS of D3 Dopamine Receptor Antagonist: qHTS; conditions: D3R cells, DiscoveRx beta-arrestin luminescence, antagonist mode; hits give low values
Sequence (P35462 whole entry, looked up): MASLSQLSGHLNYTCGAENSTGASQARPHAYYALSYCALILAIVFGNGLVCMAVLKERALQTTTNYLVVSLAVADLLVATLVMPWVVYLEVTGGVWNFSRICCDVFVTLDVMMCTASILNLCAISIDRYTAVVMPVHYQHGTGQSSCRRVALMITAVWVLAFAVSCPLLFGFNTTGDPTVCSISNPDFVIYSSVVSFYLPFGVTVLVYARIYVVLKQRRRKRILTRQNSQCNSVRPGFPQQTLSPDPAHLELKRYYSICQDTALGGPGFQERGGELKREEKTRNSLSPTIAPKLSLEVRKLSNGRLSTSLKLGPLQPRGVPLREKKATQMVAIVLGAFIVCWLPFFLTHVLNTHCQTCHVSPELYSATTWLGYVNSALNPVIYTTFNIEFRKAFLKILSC
Summary of the method: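 Cells expressing the human receptor were seeded at 1500 cells/well, incubated overnight at 37 degrees C in 5% CO2, then exposed to library compounds with dopamine controls for 90 minutes at 37 degrees C before luminescent detection.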
On the % scale 0 is the no-effect control and ±100 the full control effect.

Going from CC1(C(=O)NS(=O)(=O)c2ccccc2)CCN1C(=O)C/C=C/c1ccccc1 (centres undefined) to CC1(C(=O)O)CCN1C(=O)/C=C/c1ccccc1 (centres undefined), the max response, negative = inhibition rises from -9.32% to 0%.

Compared with CCC1OC(C2CC2)CC2=C1C(=O)OC(C)(C)O2 (centres undefined), Cc1cccc(NC(=O)CCN2CC(C)CC(C)C2)c1 (centres undefined) is lower in max response, negative = inhibition: 14.7% for the first, -1.96% for the second.

Compared with CCCC(=O)N1CCC1(C)C(=O)NCc1ccc(C(C)C)cc1 (centres undefined), COc1ccccc1N1CCN(CC(=O)NC(=O)NCc2ccco2)CC1 is lower in max response, negative = inhibition: -6.82% for the first, -22.2% for the second.

Compared with CC(C)(C)N(CC#CCC(O)(c1ccccc1)C1CCCC1)CCO (centres undefined), CC1CCCC(C)N1C(=O)COC(=O)c1ccccc1C(=O)c1ccccc1 (centres undefined) is lower in max response, negative = inhibition: 11.7% for the first, -17.2% for the second.

Compared with O=C1CCC(=O)N1CCC(=O)N(C(=O)NC1CCCCC1)C1CCCCC1, O=C(COC(=O)c1cccc(Cl)c1Cl)NC1CCCCCC1 is lower in max response, negative = inhibition: 14.6% for the first, -13.8% for the second.

Going from CC1(C)NC(=O)N(CC(=O)Nc2ccc(-c3ccccc3)cc2)C1=O to OCCN1CCN(C(=S)c2ccc(-c3ccccc3)cc2)CC1, the max response, negative = inhibition falls from 16.4% to -6.47%.

First: O=c1c2ccccc2ncn1CCCCOc1ccccc1F
Second: Fc1ccccc1OCCCCn1cncn1
The max response, negative = inhibition of the first is lower: -15.9% for the first, 2.5% for the second.

Going from Cc1ccc(/C=N/NC(=O)COc2ccccc2-c2ccccc2)cc1 to O=C(Nc1ccc(Cl)c(C(F)(F)F)c1)C1Cc2c(-c3ccccc3Oc3ccccc3)ccnc2O1 (centres undefined), the max response, negative = inhibition falls from 25.4% to 0%.

Compared with Cc1[nH]c2ccccc2c1C(=O)CN1CC(C)CC(C)C1 (centres undefined), COc1ccccc1N1CCN(c2ccc([N+](=O)[O-])nc2)CC1 is higher in max response, negative = inhibition: -3.3% for the first, 5.81% for the second.

Compared with Nc1nc2ncccn2c1-c1ccccc1, COc1ccc(C(=O)C(OP(=O)(OC)OC)c2ccccc2OC)cc1 (centres undefined) is higher in max response, negative = inhibition: -1.52% for the first, 2.58% for the second.

Compared with CCCCN1C[C@H](c2ccc(Br)cc2)[C@@H](CC(=O)Nc2ccc(Br)cc2)C1=O, CC(C)c1cccc(C(C)C)c1Nc1cn[nH]c1 is higher in max response, negative = inhibition: 24.8% for the first, 157% for the second.

In the case of CC1(C)CCSC(/C=C/c2ccccc2)=N1, the max response, negative = inhibition is reported as -74.9% (active).
CN(CC#CCC(c1ccccc1)c1ccccc1)C(C)(C)C was tested, and the max response, negative = inhibition was -61.6% (active).
In the case of c1ccc2c(c1)CSc1sccc1C2=C1CCNCC1, the max response, negative = inhibition is reported as -65.7% (active).
With CN1CCN(CCCCOc2ccccc2-c2ccccc2)CC1 the max response, negative = inhibition was -71% (active).
In the case of CC1CC(C)CN(CCOc2cccc3ccccc23)C1 (centres undefined), the max response, negative = inhibition is reported as -86.3% (active).
With COc1ccccc1N1CCN(CCCCOc2ccc(F)cc2)CC1 the max response, negative = inhibition was -78.2% (active).
CCN1CCN(CCCCOc2ccccc2F)CC1 was tested, and the max response, negative = inhibition was -71.5% (active).
